{
  "source": "PubChem BioAssay (NCATS)",
  "note": "Records with an inconclusive call do not appear. Activity calls are given as the source filed them. Calls follow the shape of the dose curve; as a rule, active = well fitted cell-killing curve with a large enough effect; inconclusive = small, poorly fitted or top-dose-only effect; inactive = no such curve, though single readings can be large or run the other way. % is scaled to controls: 0 for no effect and ±100 for the full control effect; potency is read from the fitted curve at half-maximal effect.",
  "data": [
    {"experiment": "qHTS of pediatric cancer cell lines to identify multiple opportunities for drug repurposing: Primary screen for MG 63 (6-TG R) cells (AID 1347105); also: nearly all actives have a fitted effect of over 50% in size", "conditions": "MG 63 (6-TG R) viability, CellTiter-Glo, 48 h; series mostly up to 46 µM; activity change, negative = cytotoxic: at the top concentration", "excerpt": "Drug repurposing or repositioning has been offered as a strategy for drug development in oncology programs. This approach has special potential for childhood cancers and other rare or orphan diseases, where the expected return on new drug development has been a disincentive to pharmaceuticals. […] In this project we exploit the poly-pharmacology of drugs to discover new indications via phenotypic screening of a panel of 19 well-characterized cell lines derived from solid tumors seen in children and adolescents. The goal is to identify approved drugs with previously unrecognized anticancer properties that has the potential to reveal new mechanisms and biological processes involved in carcinogenesis or drug resistance. We employed a titration-based paradigm (quantitative high-throughput screening or qHTS), where all compounds were tested at multiple concentrations for their effect on cell viability. Concentration-response curves (CRCs) were derived directly from the primary screen, and both potency and efficacy values were used to identify compounds with robust bioactivity profiles. We screened the NIH Chemical Genomics Center (NCGC) Pharmaceutical Collection (NPC) and Mechanism Interrogation Plate (MIPE) small molecule collections of approved and investigational compounds against these cell lines; and measured metabolically active cells after 48 hours of compound treatment as a proxy for cell viability. […] Assay Submitter: Nathalia J. Martinez, National Center for Advancing Translational Sciences, National Institutes of Health, Rockville, MD, USA; email: natalia.martinez@nih.gov Shen, M et al. Quantitative high-throughput phenotypic screening of pediatric cancer cell lines identifies multiple opportunities for drug repurposing. Oncotarget 2017 Dec 19;9(4):4758-4772. PMID 29435139.\nThe cells were obtained from University of North Carolina (UNC), Pediatric Preclinical Testing Program (PPT), and Coriell Institute (CI). qHTS cell viability assay: Cells were assayed in growth media at a density of 500-1,000 cells/well. Five microliters of cells were dispensed into 1,536-well, white, solid-bottom, TC-treated plates (Greiner Bio One) using a multidrop dispenser and incubated at 37 degrees C, 5% CO2, under a humidified atmosphere for 5 hours. Twenty-three nanoliters of compounds and controls (neutral control DMSO or positive control bortezomib at final concentration of 2.3 µM) were subsequently transferred by Kalypsys pintool. For primary screens, the MIPE collection was tested at 11-point dilutions (final concentrations range from 0.78 nM to 46 µM) and the NPC collection at 8-point dilutions (final concentrations range from 0.59 nM to 46 µM). Compounds tested in follow-up screens were assayed at 11-point dilutions. Cells were incubated for 48 hours, followed by addition of 3 µL of CellTiter-Glo (Promega). After a 15 min incubation at room temperature, samples were analyzed for luminescence intensity using a ViewLux High-throughput CCD imager equipped with clear filters.", "values": [
      {"smiles": "CC(Cc1ccc(O)cc1)NCC(O)c1cc(O)cc(O)c1", "note": "(stereo not given)", "activity change, negative = cytotoxic": "-8.52% (inactive)"},
      {"smiles": "CCCCCCCCc1ccc(O)cc1", "activity change, negative = cytotoxic": "7.61% [at 92.7 µM] (inactive)"},
      {"smiles": "CCN(CC)C(=O)c1ccc(C2=CC3(CCNCC3)Oc3cccc(O)c32)cc1", "activity change, negative = cytotoxic": "-18.7% (inactive)"},
      {"smiles": "CC1=C(C(=O)O)N2C(=O)[C@@H](N)[C@H]2SC1", "activity change, negative = cytotoxic": "-15.6% [at 16.1 µM] (inactive)"},
      {"smiles": "COc1ccc(CC2NCCc3cc(OC)c(OC)cc32)cc1OC", "note": "(stereo not given)", "activity change, negative = cytotoxic": "-7.72% (inactive)"},
      {"smiles": "C[C@]12CC[C@H]3[C@@H](CCC4=CC(=O)CC[C@@]43C)[C@H]1CC[C@H]2O", "activity change, negative = cytotoxic": "-24.7% (inactive)"},
      {"smiles": "C#CC1(O)CCC2C3CCC4=CC(=O)CCC4(C)C3CCC21C", "note": "(stereo not given)", "activity change, negative = cytotoxic": "-24.6% (inactive)"},
      {"smiles": "CCN1C[C@]2(OC(=O)c3ccccc3NC(C)=O)CC[C@H](OC)[C@@]34[C@H]5CC6[C@@H](OC)C[C@](O)(C(C[C@@H]23)[C@@H]14)[C@@]5(O)[C@@H]6OC", "activity change, negative = cytotoxic": "-0.33% (inactive)"},
      {"smiles": "NC1CC1c1ccccc1", "note": "(stereo not given)", "activity change, negative = cytotoxic": "-3.94% (inactive)"},
      {"smiles": "Nc1ccc([N+](=O)[O-])cc1", "activity change, negative = cytotoxic": "-11.7% [at 92.7 µM] (inactive)"},
      {"smiles": "CC(=O)Nc1ccc(OC[C@](C)(O)C(=O)Nc2ccc([N+](=O)[O-])c(C(F)(F)F)c2)cc1", "activity change, negative = cytotoxic": "-1.86% (inactive)"},
      {"smiles": "c1cc2ccc3cccc4ccc(c1)c2c34", "activity change, negative = cytotoxic": "-25.9% [at 92.7 µM] (inactive)"},
      {"smiles": "COC1=CC(C)=C[C@@H](C)[C@@H](O)[C@@H](C)CC(C)=CC=C[C@H](OC)[C@H]([C@@H](C)[C@@H](O)[C@H](C)[C@@]2(O)C[C@@H](O)[C@H](C)[C@@H](C(C)C)O2)OC1=O", "Potency": "5.9 nM (active)"},
      {"smiles": "CC[C@@H](C(N)=O)N1CCCC1=O", "activity change, negative = cytotoxic": "-9.42% (inactive)"},
      {"smiles": "O=[N+]([O-])/N=C1\\NCCN1Cc1ccc(Cl)nc1", "activity change, negative = cytotoxic": "-0.683% (inactive)"},
      {"smiles": "CC[N+]1(CCOC(=O)C(O)(c2ccccc2)c2ccccc2)CCCCC1", "activity change, negative = cytotoxic": "-18.2% (inactive)"},
      {"smiles": "CN[C@@H](C)[C@H](O)c1ccccc1", "activity change, negative = cytotoxic": "-20.1% (inactive)"},
      {"smiles": "CC1=NN=C(c2ccc(N)cc2)c2cc3c(cc2C1)OCO3", "activity change, negative = cytotoxic": "-0.0722% (inactive)"},
      {"smiles": "CC(=O)[O][Hg][c]1ccccc1", "Potency": "2660 nM (active)"},
      {"smiles": "C[C@@]12OC(=O)[C@]1([C@@H](O)[C@@H]1C=CCCC1)NC(=O)[C@H]2CCCl", "Potency": "29.6 nM (active)"},
      {"smiles": "CS(=O)(=O)c1ccc(C(=O)C2C(=O)CCCC2=O)c([N+](=O)[O-])c1", "activity change, negative = cytotoxic": "-9.79% [at 92.7 µM] (inactive)"},
      {"smiles": "CC(O)CN1CCN(CC(=O)[O-])CCN(CC(=O)[O-])CCN(CC(=O)[O-])CC1.[Gd+3]", "note": "(stereo not given)", "activity change, negative = cytotoxic": "-14.7% (inactive)"},
      {"smiles": "CC(C)(O)C=CC(=O)[C@](C)(O)[C@H]1[C@H](O)C[C@]2(C)[C@@H]3CC=C4[C@@H](C=C(O)C(=O)C4(C)C)[C@]3(C)C(=O)C[C@@]12C", "Potency": "29.6 nM (active)"},
      {"smiles": "O=[N+]([O-])c1c2ccccc2cc2ccccc12", "activity change, negative = cytotoxic": "-23% [at 92.7 µM] (inactive)"},
      {"smiles": "C[C@]12CC[C@H]3[C@@H](CCC4=CC(=O)CC[C@@]43C)[C@H]1CC[C@H]2OC(=O)CCC1CCCC1", "activity change, negative = cytotoxic": "-3.12% (inactive)"},
      {"smiles": "CO[C@H]1CCC(O[C@H]2C[C@H]([C@]3(C)CC[C@]4(C[C@H](O)[C@@H](C)[C@@H]([C@@H](C)C=C(C)C(=O)[C@H](C)C[C@H](C)C(=O)O)O4)O3)O[C@]3(O[C@@H]([C@H]4O[C@@](O)(CO)[C@H](C)C[C@H]4C)C[C@H]3C)[C@H]2C)O[C@H]1C", "note": "(stereo not given in full)", "Potency": "7430 nM (active)"},
      {"smiles": "CC(N[C@H]1C[C@H]1c1ccccc1)c1ccc2c(c1)OCCO2", "note": "(stereo not given in full)", "activity change, negative = cytotoxic": "10.6% (inactive)"},
      {"smiles": "CC=C(C)C(=O)O[C@H]1C(C)=C2[C@@H]3OC(=O)[C@@](C)(O)[C@@]3(O)[C@@H](OC(=O)CCC)C[C@](C)(OC(C)=O)[C@@H]2[C@@H]1OC(=O)CCCCCCC", "Potency": "118 nM (active)"},
      {"smiles": "COC(C)(C)CCCC(C)C/C=C/C(C)=C/C(=O)OC(C)C", "note": "(stereo not given)", "activity change, negative = cytotoxic": "1.72% (inactive)"},
      {"smiles": "COc1cc2cc(c1Cl)N(C)C(=O)C[C@H](OC(=O)C(C)C)[C@]1(C)O[C@H]1[C@H](C)[C@@H]1C[C@@](O)(NC(=O)O1)[C@H](OC)C=CC=C(C)C2", "activity change, negative = cytotoxic": "-27.5% (inactive)"},
      {"smiles": "C[C@]12CC[C@@H]3[C@@H](CCC4=CC(=O)CC[C@@H]43)[C@@H]1CC[C@@H]2OC(=O)CCc1ccccc1", "activity change, negative = cytotoxic": "-2.88% (inactive)"},
      {"smiles": "COc1ccc2c(c1)CN(C)CC2c1ccc(Cl)c(Cl)c1", "note": "(stereo not given)", "activity change, negative = cytotoxic": "0.773% (inactive)"},
      {"smiles": "C[C@@H]1CC[C@@]2(OC1)O[C@H]1C[C@H]3[C@@H]4CC=C5C[C@@H](O[C@@H]6O[C@H](CO)[C@@H](O[C@@H]7O[C@@H](C)[C@H](O)[C@@H](O)[C@@H]7O)[C@H](O)[C@@H]6O[C@@H]6O[C@@H](C)[C@H](O)[C@@H](O)[C@@H]6O)CC[C@]5(C)[C@@H]4CC[C@]3(C)[C@@H]1[C@H]2C", "Potency": "2960 nM (active)"},
      {"smiles": "Cc1cc(O)ccc1Cl", "activity change, negative = cytotoxic": "2.28% (inactive)"},
      {"smiles": "CN1[C@H]2CC(O)C[C@H]1[C@H]1O[C@H]12", "note": "(stereo not given in full)", "Potency": "14800 nM (active)"},
      {"smiles": "C[C@](O)(COc1ccc(C#N)cc1)C(=O)Nc1ccc(C#N)c(C(F)(F)F)c1", "activity change, negative = cytotoxic": "-21.9% (inactive)"},
      {"smiles": "C=CC(=O)NCNC(=O)C=C", "activity change, negative = cytotoxic": "-34.7% [at 92.7 µM] (inactive)"},
      {"smiles": "O=C1CCC[C@@H]2[C@H]3CCCN4CCC[C@@H](CN12)[C@@H]34", "activity change, negative = cytotoxic": "-5.3% (inactive)"},
      {"smiles": "CC1(N2CCC(n3c([C@@H]4CCCNC4)nc4ccccc43)CC2)CCCCCCC1", "activity change, negative = cytotoxic": "-74.8% (inactive)"},
      {"smiles": "c1cc2c(cc1[C@H]1OC[C@H]3[C@H]1CO[C@H]3c1ccc3c(c1)OCO3)OCO2", "activity change, negative = cytotoxic": "12.9% (inactive)"}
    ]}
  ]
}
